The record followed here is PubChem BioAssay (NCATS).

Records with an inconclusive call do not appear. Values without a mark were called inactive. Active and inactive are the calls of the source. Calls follow the shape of the dose curve; as a rule, active = well fitted cell-killing curve with a large enough effect; inconclusive = small, poorly fitted or top-dose-only effect, or effect the other way; inactive = no such curve, though single readings can be large or run the other way.
Potency is read from the fitted curve at half-maximal effect.

This assay in a line: Viability qHTS for spleen associated tyrosine kinase inhibitor (SYKi) drug resistant MV4-11 cells (AID 1963824). Also: nearly all actives have a fitted effect of over 35% in size. The settings on record: SYKi-resistant MV4-11 viability, CellTiter-Glo, 72 h; series mostly up to 45 µM; viability, % of control: at the top concentration. From the text: Department of Medicine, Hematology/Oncology
University Hospital Frankfurt, Germany.
Trials have shown promising clinical activity of the selective SYK inhibitor entospletinib in patients with high expressing HOXA9/MEIS1 acute leukemias. As the development of resistance mechanisms is a common problem in the use of targeted drugs, we performed a chemical library screen to identify drug sensitivities in SYK inhibitor resistant AML cells. […] Glucocorticoids are potent immunosuppressants which work in part by inhibiting the transcription of cytokine genes.
Described herein is a viability screen to look for activity in the SYK inhibitor drug resistant cell line against four NCATS compound libraries (MIPE 5.0, NPC, NPACT, and Kinase) totaling 11372 compounds. Active hits were reacquired for confirmation and further secondary assay testing.
SEQUENCE No. (e.g., 1, 2, 3, etc.); […] (e.g., Cells, Incubation, Reagent, etc.); VALUE; DESCRIPTION.
1; Media; 2uL; white, solid-bottom Corning assay plate.
2; Compounds; 23nL; Echo acoustic dispenser.
3; Cell; 5uL; 500 cells per well.
4: Incubation; 72hr; 37 C, 5% CO2, 95% humidity.
5; Reagent; 3uL; CellTiter-Glo reagent (Promega).
6; Incubation; 10min; room temperature.
7; Detection; Luminescence; ViewLux plate reader (PerkinElmer).
NOTES (numbers refer to Sequence numbers above
1. Quantitative high-throughput screening (qHTS) of small molecule compounds was conducted on drug resistant SYKi MV4-11 cell line.
2. Twenty-three nanoliter of small molecule compounds were added to each assay plates using the Echo acoustic dispenser (Beckman Coulter).
3. Cells were seeded into the assay plates at a final density of 500 cells in 5uL of media per well using the Multidrop Combi dispenser.
4. Plates were covered with stainless steel gasketed lids and incubated for 72 hours at standard cell culture conditions.
5. Viability was assessed by adding 3uL of CellTiter-Glo detection reagent (Promega).
6. Plates were covered with gasket lids and incubated for 10 minutes at room temperature.
7. Luminescence was measured on a ViewLux plate reader (PerkinElmer).
(In qHTS, concentration-response curves come from the screen itself.)
On to `Nc1nc(Cl)nc2c1ncn2[C@H]1C[C@H](O)[C@@H](CO)O1`, for which the Potency is 0.148 µM (active).

On to `COC(=O)c1ccc(O[C@@H]2O[C@H](CO)[C@@H](O)[C@H](O)[C@H]2O)c(OC)c1`, for which the “viability, % of control” value is 81.4%.

Take `CC(=O)C12OC(C)(C)OC1CC1C3CCC4=CC(=O)C=CC4(C)C3(F)C(O)CC12C` (stereo not given): the “viability, % of control” value was 96.7%.

As to `N[C@@H](Cn1ccc(=O)c(O)c1)C(=O)O`, the viability, % of control is 98% [at 4.97 µM].

Turning to `Cc1ccnc(NC(=O)C(C)c2cccc(C(=O)c3ccccc3)c2)c1` (stereo not given), the Potency is 23.1 µM (active).

Regarding `OCc1ccc(-c2nn(Cc3ccccc3)c3ccccc23)o1`, the Potency was 4.68 µM (active).

In the case of `c1nc(NCC2CCOC2)c2cc(-c3ccc4c(c3)OCO4)ccc2n1` (stereo not given), the Potency is 18.4 µM (active).

Take `NC(=O)Cc1cccc(C(=O)c2ccccc2)c1N`: the “viability, % of control” value was 65.6%.

`CC(C)c1c(O)ccc2c1CC[C@H]1C(C)(C)CCC[C@]21C`: the Potency is 16.4 µM (active).

`CC(=O)N(c1onc(C)c1C)S(=O)(=O)c1ccc(N)cc1`: the “viability, % of control” value is 91.8%.

Turning to `Cc1nccn1CC1CCc2c(c3ccccc3n2C)C1=O` (stereo not given), the Potency result was “inactive”.

On to `COc1ccc(CNC(=O)c2cc(-c3cncc(Cl)c3)cnc2-c2ccccn2)nc1OC`, for which the “viability, % of control” value is 72.9%.

For the molecule `CCC(=O)c1ccc(O)cc1`, the Potency was 7.5 µM (active).

With `CC(CNC1CCCCC1)OC(=O)c1ccccc1` (stereo not given), the “viability, % of control” value is 84.8%.

For the molecule `C=CCNC1=C2C[C@@H](C)C[C@H](OC)[C@H](O)[C@@H](C)/C=C(\C)[C@H](OC(N)=O)[C@@H](OC)/C=C\C=C(/C)C(=O)NC(=CC1=O)C2=O`, the Potency was 1.66 µM (active).

`CNc1cccc(CCOc2ccc3c(c2)CN(CC(F)(F)F)C(=O)[C@H](CC(=O)O)C3)n1`: the “viability, % of control” value was 54.7%.

As for `COc1cc2ncnc(-n3nc(-c4ccccn4)nc3N)c2cc1OC`, the Potency was 2.63 µM (active).

As to `CC1(C)CC[C@]2(C(=O)O[C@@H]3O[C@H](CO)[C@@H](O)[C@H](O)[C@H]3O)CC[C@]3(C)C(=CCC4[C@@]5(C)CC[C@H](O[C@@H]6O[C@H](C(=O)O)[C@H](O)[C@H](O)[C@H]6O)C(C)(C)C5CC[C@]43C)[C@@H]2C1` (stereo not given in full), the Potency was 4.85 µM (active).

On to `COc1ccc2nc3ccc(OC)cc3c(SCCCN)c2c1`, for which the Potency was 2.31 µM (active).

`CC(O)C1C(=O)N2C(C(=O)O)=C(SC3CNC(C(=O)N(C)C)C3)C(C)C12` (stereo not given): the “viability, % of control” value was 88.3%.

As to `CC(=O)OCC(COC(C)=O)OC(C)=O`, the “viability, % of control” value was 98.7%.

On to `CNC12CC3C[C@@](C)(C1)C[C@](C)(C3)C2`, for which the “viability, % of control” value was 61.5%.

Regarding `Cc1ncc([N+](=O)[O-])n1CC(C)O` (stereo not given), the “viability, % of control” value is 89.2%.

As for `CN1CCC(NC(=O)c2cc(-c3c(O)cc(O)cc3Oc3ccc([N+](=O)[O-])cc3)on2)CC1`, the Potency was 0.103 µM (active).

With `C(=C\c1ccccc1)/CN1CCN(C(c2ccccc2)c2ccccc2)CC1`, the “viability, % of control” value was 87.5%.

Regarding `O=C(Nc1cc2cc[nH]c2cn1)c1ccccc1`, the Potency was 9.2 µM (active).

For `CCCCC1=NC2(CCCC2)C(=O)N1Cc1ccc(-c2ccccc2-c2nn[nH]n2)cc1`, the “viability, % of control” value is 82.2%.

Consider `CN(C)c1ccc(Nc2nc(N)n(C(=O)c3c(F)cccc3F)n2)cc1`, for which the Potency is 4.17 µM (active).

For `O=C(CCCCCCC(=O)N/N=C/c1ccc(N(c2ccccc2)c2ccccc2)cc1)NO`, the Potency is 4.17 µM (active).

For the molecule `COc1ccc(CN2CCN(CCCSc3cc(C(C)(C)C)c(O)c(C(C)(C)C)c3)CC2)c(OC)c1OC`, the Potency was 3.48 µM (active).

On to `CC[N+]1(CC)CCC(=C(c2ccccc2)c2ccccc2)C1C` (stereo not given), for which the Potency was 8.2 µM (active).

As to `CC(O)(C(=O)O)C1CCC2(C)C1CCC1(C)C2CCC2C3(C)CCC(O)C(C)(COC4OC(CO)C(O)C(O)C4O)C3CCC21C` (stereo not given), the “viability, % of control” value was 62.5% [at 17.3 µM].

As for `CCCc1nn(C)c2c(=O)[nH]c(-c3cc(S(=O)(=O)N4CCN(C)CC4)ccc3OCC)nc12`, the Potency was 18.6 µM (active).

As for `CC(Cc1ccccc1)(NC(=O)CN)c1ccccc1` (stereo not given), the “viability, % of control” value was 76%.

Regarding `COc1cccc2c(NCc3ccccc3)nc(-n3c(N)nc4ccccc43)nc12`, the Potency is 2.91 µM (active).

For the molecule `O=C(Cn1ccnc1[N+](=O)[O-])NCCO`, the “viability, % of control” value was 104%.

For the molecule `CCCc1c2oc(C(=O)O)cc(=O)c2cc2c(=O)cc(C(=O)O)n(CC)c12`, the “viability, % of control” value was 72%.

In the case of `CC(=O)OC[C@@]12[C@@H](OC(C)=O)C[C@@H](C)[C@](C)([C@@H]3C[C@H]4C=CO[C@H]4O3)[C@H]1CCC[C@]21CO1`, the “viability, % of control” value is 93.6% [at 17.3 µM].

Turning to `C/C=C1\[C@H](O[C@@H]2O[C@H](CO)[C@@H](O)[C@H](O)[C@H]2O)OC=C(C(=O)O)[C@H]1CC(=O)OCCc1ccc(O)cc1`, the “viability, % of control” value was 101% [at 17.3 µM].

Regarding `CC(O)COc1ccccc1` (stereo not given), the “viability, % of control” value is 80.6%.
